About 83,000 compounds went through this panel and 20% of them were active in at least one assay; those are over-represented in the sample as a whole.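 Single-dose data. Exposure time 48 hours. Values below 10 considered active.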 Calls of active or inactive are those of the source.

For one test, the system named is SF-268 CNS. The test can be described thus: NCI-60 one-dose screen, 48 h (100 = growth as untreated, 0 = no growth, -100 = all killed). Conditions: 10 µM unless noted.
`COc1cc(C(=O)/C=C/c2c(-c3ccc(F)cc3)nc3sccn23)cc(OC)c1OC`: the growth is 25.4% (inactive).

As to `Nc1nc(N)c2c(n1)NC(c1ccc(F)cc1)C1CCc3ccccc3C1=N2` (centres undefined), the growth is 76.1% (inactive).

`COc1ccc(-c2cc(-c3ccc(Cl)cc3)nc(NCCCCNc3ccnc4cc(Cl)ccc34)n2)cc1`: the growth was 86.5% (inactive).

With `Cc1cc(C)nc(SCC(=O)Nc2cccc(N=Cc3ccccc3O)c2)n1`, the growth is 98.7% (inactive).

`O=C(Nc1ccc(Nc2ccncc2)cc1)c1ccc([N+](=O)[O-])cc1`: the growth was 91.9% (inactive).

Turning to `O=C1COCCN1c1ccc(NCc2cn(Cc3cccc4ccccc34)c3ccccc23)cc1`, the growth was 85.3% (inactive).

In the case of `O=C1/C(=C\c2cccn2Cc2ccccc2)c2ccccc2N1c1c(Cl)cccc1Cl`, the growth was 80.6% (inactive).

Regarding `CCCCCN(CCCCC)CCCCCCCCN1CCCc2ccccc21`, the growth is 86.9% (inactive).

As to `CC(C)CSc1ncnc2nc[nH]c12`, the growth was 91.5% (inactive).

Turning to `CCN(CC)CCCC(C)Nc1ccnc2cc(Cl)c(SCc3ccccc3)cc12` (centres undefined), the growth is -66.3% (active).

On to `O=C(Nc1ccc(C(=O)/C=C/c2ccc(N3CCOCC3)cc2)cc1)Nc1ccc([N+](=O)[O-])cc1`, for which the growth was 97.1% (inactive).

Take `Cc1ccc(-c2cn(C/C=C3\C=CN(S(=O)(=O)c4ccccc4)CC3)nn2)cc1`: the growth is 99.3% (inactive).

As for `CCOc1ccc2sc(NS(=O)(=O)c3ccc(N)cc3)nc2c1`, the growth was 110% (inactive).

As for `O=C(NCCCNC(=O)OCc1ccc2c(Br)cc(Br)c(O)c2n1)OCc1ccc2c(Br)cc(Br)c(O)c2n1`, the growth was 10.3% (inactive).

Take `C=CCc1nc2ccccc2s1`: the growth is 108% (inactive).

Regarding `CCN(CC)CCCNCc1cc(-c2ccccc2)nc2ccccc12`, the growth was 39.8% (inactive).

`C=C(C)[C@@H]1CC[C@]2(C(N)=O)CC[C@]3(C)[C@H](CC[C@@H]4[C@@]5(C)C/C(=C/c6cccnc6)C(=O)C(C)(C)[C@@H]5CC[C@]43C)[C@@H]12`: the growth was 39.3% [100 µM] (inactive).

Turning to `COC(=O)C(=Cc1ccccc1[N+](=O)[O-])C(=O)OC`, the growth is 0.377% (active).

As for `CCOC(CNC(=O)c1cccc([N+](=O)[O-])c1)OCC`, the growth is 93.6% (inactive).

In the case of `Cc1ccc(-c2cc(O)c(-c3ccc(C)cc3C)cc2O)c(C)c1`, the growth was 57.4% (inactive).

For `Fc1cc2[nH]ncc2c2c3c(c(-c4cn[nH]c4)nc12)CCCC3`, the growth was 3.1% (active).

On to `O=C(CCN1CCCCC1)c1ccc(Cl)cc1`, for which the growth is 104% (inactive).

For `CCOC(=O)C1=C(C(=O)c2ccc(Br)cc2)C(c2ccc(Br)cc2)NC(=S)N1` (centres undefined), the growth is 98.6% (inactive).

Turning to `Cn1cc(-c2noc(-c3cn(C)c4ncc(F)cc34)n2)c2cc(Cl)ccc21`, the growth was 69.2% (inactive).

On to `O=[N+]([O-])c1cc([N+](=O)[O-])c(NN=C(c2ccc(O)cc2)c2ccc(O)cc2)cc1Cl`, for which the growth is -91.8% (active).

Take `NNC(=O)c1ccc(C(=O)NN)cc1`: the growth was 106% (inactive).

With `CN(C)CCOc1ccc(/C(=C(/CCCl)c2ccccc2)c2ccccc2)cc1`, the growth was 33% (inactive).

Turning to `CC(=O)Nc1ccc2nc3ccc(NC(C)=O)cc3[n+](-c3ccccc3)c2c1`, the growth was 97.5% (inactive).

`COc1ccc(/C=C(/C(=O)c2ccc(Cl)cc2)C(=O)C(F)(F)F)cc1`: the growth is 96.8% (inactive).

In the case of `COc1cc2c(c(OC)c1)C1c3cc(OC)ccc3NC(=O)N1CC2` (centres undefined), the growth is 80.4% (inactive).

In the case of `COc1ccc(C=C2c3ccccc3-c3ccccc32)cc1`, the growth was 53.8% (inactive).

For `O=S(=O)(c1ccc(N/N=C\c2ccccc2Cl)cc1)c1ccc(N/N=C/c2ccccc2Cl)cc1`, the growth is 67.8% (inactive).

In the case of `CSc1nc(N)c(N=Nc2ccc(S(=O)(=O)Nc3nnc(C)s3)cc2)c(=O)[nH]1`, the growth is 101% (inactive).

Regarding `C=C(C)[C@@H]1CC[C@]2(C)[C@H](CC=C3[C@@H]4[C@@H](C)[C@H](C)CC[C@]4(C(N)=O)CC[C@]32C)[C@@]1(C)CCC#N`, the growth was 15.2% [100 µM] (inactive).

Regarding `CCOC(=O)CC(c1ccccc1)C(C#N)c1ccccc1` (centres undefined), the growth was 99.4% (inactive).

For the molecule `Clc1ccc(/C=N/Nc2nc3ccccc3s2)c(Cl)c1`, the growth is 85.4% (inactive).

As to `CC1(C)CC[C@]2(C(=O)O)CC[C@]3(C)[C@H](CC[C@@H]4[C@@]5(C)CCC(=O)C(C)(C)[C@@H]5CC[C@]43C)[C@H]2[C@H]1OC(=O)C(F)(F)F`, the growth was -92.4% [100 µM] (active).

Another test has as its system SF-295 CNS. The test is described as above. Conditions: 10 µM unless noted.
For `COc1cc(C(=O)/C=C/c2c(-c3ccc(F)cc3)nc3sccn23)cc(OC)c1OC`, the growth is 3.82% (active).

As for `Nc1nc(N)c2c(n1)NC(c1ccc(F)cc1)C1CCc3ccccc3C1=N2` (centres undefined), the growth was 34.2% (inactive).

Consider `COc1ccc(-c2cc(-c3ccc(Cl)cc3)nc(NCCCCNc3ccnc4cc(Cl)ccc34)n2)cc1`, for which the growth was 83.8% (inactive).

Take `Cc1cc(C)nc(SCC(=O)Nc2cccc(N=Cc3ccccc3O)c2)n1`: the growth is 102% (inactive).

In the case of `O=C(Nc1ccc(Nc2ccncc2)cc1)c1ccc([N+](=O)[O-])cc1`, the growth was 79.6% (inactive).

As for `O=C1COCCN1c1ccc(NCc2cn(Cc3cccc4ccccc34)c3ccccc23)cc1`, the growth is 89.6% (inactive).

Regarding `O=C1/C(=C\c2cccn2Cc2ccccc2)c2ccccc2N1c1c(Cl)cccc1Cl`, the growth was 77.5% (inactive).

As for `CCCCCN(CCCCC)CCCCCCCCN1CCCc2ccccc21`, the growth is 80.1% (inactive).

Turning to `CC(C)CSc1ncnc2nc[nH]c12`, the growth was 103% (inactive).

Consider `CCN(CC)CCCC(C)Nc1ccnc2cc(Cl)c(SCc3ccccc3)cc12` (centres undefined), for which the growth is -81.7% (active).

On to `O=C(Nc1ccc(C(=O)/C=C/c2ccc(N3CCOCC3)cc2)cc1)Nc1ccc([N+](=O)[O-])cc1`, for which the growth was 103% (inactive).

Take `Cc1ccc(-c2cn(C/C=C3\C=CN(S(=O)(=O)c4ccccc4)CC3)nn2)cc1`: the growth was 99.3% (inactive).

Consider `CCOc1ccc2sc(NS(=O)(=O)c3ccc(N)cc3)nc2c1`, for which the growth is 109% (inactive).

For the molecule `O=C(NCCCNC(=O)OCc1ccc2c(Br)cc(Br)c(O)c2n1)OCc1ccc2c(Br)cc(Br)c(O)c2n1`, the growth is 20% (inactive).

As to `C=CCc1nc2ccccc2s1`, the growth is 117% (inactive).

On to `CCN(CC)CCCNCc1cc(-c2ccccc2)nc2ccccc12`, for which the growth was 70.2% (inactive).

In the case of `C=C(C)[C@@H]1CC[C@]2(C(N)=O)CC[C@]3(C)[C@H](CC[C@@H]4[C@@]5(C)C/C(=C/c6cccnc6)C(=O)C(C)(C)[C@@H]5CC[C@]43C)[C@@H]12`, the growth was 6.69% [100 µM] (active).

Consider `COC(=O)C(=Cc1ccccc1[N+](=O)[O-])C(=O)OC`, for which the growth was 97.1% (inactive).

Consider `CCOC(CNC(=O)c1cccc([N+](=O)[O-])c1)OCC`, for which the growth is 91.2% (inactive).

Take `Cc1ccc(-c2cc(O)c(-c3ccc(C)cc3C)cc2O)c(C)c1`: the growth was 65.7% (inactive).

For the molecule `Fc1cc2[nH]ncc2c2c3c(c(-c4cn[nH]c4)nc12)CCCC3`, the growth was 9.21% (active).

In the case of `O=C(CCN1CCCCC1)c1ccc(Cl)cc1`, the growth is 94.2% (inactive).

`CCOC(=O)C1=C(C(=O)c2ccc(Br)cc2)C(c2ccc(Br)cc2)NC(=S)N1` (centres undefined): the growth was 102% (inactive).

As for `Cn1cc(-c2noc(-c3cn(C)c4ncc(F)cc34)n2)c2cc(Cl)ccc21`, the growth is 41.6% (inactive).

Take `O=[N+]([O-])c1cc([N+](=O)[O-])c(NN=C(c2ccc(O)cc2)c2ccc(O)cc2)cc1Cl`: the growth is 104% (inactive).

Take `NNC(=O)c1ccc(C(=O)NN)cc1`: the growth is 106% (inactive).

As to `CN(C)CCOc1ccc(/C(=C(/CCCl)c2ccccc2)c2ccccc2)cc1`, the growth was 4.51% (active).

`CC(=O)Nc1ccc2nc3ccc(NC(C)=O)cc3[n+](-c3ccccc3)c2c1`: the growth was 121% (inactive).

In the case of `COc1ccc(/C=C(/C(=O)c2ccc(Cl)cc2)C(=O)C(F)(F)F)cc1`, the growth is 96.2% (inactive).

For the molecule `COc1cc2c(c(OC)c1)C1c3cc(OC)ccc3NC(=O)N1CC2` (centres undefined), the growth is 74% (inactive).

With `COc1ccc(C=C2c3ccccc3-c3ccccc32)cc1`, the growth is 31.7% (inactive).

As for `O=S(=O)(c1ccc(N/N=C\c2ccccc2Cl)cc1)c1ccc(N/N=C/c2ccccc2Cl)cc1`, the growth was 89.6% (inactive).

For the molecule `CSc1nc(N)c(N=Nc2ccc(S(=O)(=O)Nc3nnc(C)s3)cc2)c(=O)[nH]1`, the growth is 133% (inactive).

For `C=C(C)[C@@H]1CC[C@]2(C)[C@H](CC=C3[C@@H]4[C@@H](C)[C@H](C)CC[C@]4(C(N)=O)CC[C@]32C)[C@@]1(C)CCC#N`, the growth was 5.51% [100 µM] (active).

As for `CCOC(=O)CC(c1ccccc1)C(C#N)c1ccccc1` (centres undefined), the growth was 110% (inactive).

`Clc1ccc(/C=N/Nc2nc3ccccc3s2)c(Cl)c1`: the growth is 97.5% (inactive).

Turning to `CC1(C)CC[C@]2(C(=O)O)CC[C@]3(C)[C@H](CC[C@@H]4[C@@]5(C)CCC(=O)C(C)(C)[C@@H]5CC[C@]43C)[C@H]2[C@H]1OC(=O)C(F)(F)F`, the growth is -62.5% [100 µM] (active).

The record behind these values is PubChem BioAssay (NCI).
